Laboratory results as given in PubChem BioAssay (NCATS).
“And” between values parts separate entries of the source, which are not always exact repeats. Identical values can stand only once. Inconclusive results are not listed. Values without a mark were called inactive. The source made the active and inactive calls. Calls come from the whole dose curve; as a rule, active = well fitted inhibition curve with a large enough effect; inconclusive = small, poorly fitted or top-dose-only effect; inactive = flat fitted curve, though single readings scatter.

These compounds were tested on CRL-7250 (assay: Cytotoxic Profiling of Annotated Libraries Using Quantitative High-Throughput Screening (AID 1296008; note: nearly all actives have a fitted effect of over 60% in size)). Details: Five cell lines viability, CellTiter-Glo ATP luminescence, 48-72 h; max response: stronger effect = lower value.
Outline: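 Cells exposed to compounds for 48 or 72 hr at 37 degrees Celsius. Viability read as ATP-coupled luminescence with CellTiter-Glo after 10 min at room temperature.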
% is set by controls: 0 for no effect and ±100 for the full control effect; potency is the fitted concentration of half-maximal effect.

Compound	Potency	max response	outcome
COc1ccc(-c2cc3nccn3c(Nc3ncccc3C(N)=O)n2)cc1OC	2.09 µM (active)	–	–
CN1CC(=O)NC1=NC(=O)Nc1cccc(Cl)c1	–	-9.31%	–
Nc1nc(Cl)nc2c1ncn2[C@@H]1O[C@H](CO)[C@@H](O)[C@H]1F	1.66 µM (active)	–	–
O=C1NC(=O)C(=Cc2ccc(-c3ccc(F)cc3O)o2)S1	–	-7.89%	–
CS(=O)(=O)c1ccc(C2=C(c3ccccc3)C(=O)OC2)cc1	–	3.58% and 2.56%	–
Cc1ccc(C(=O)N(CCCN)[C@@H](c2oc3cc(Cl)ccc3c(=O)c2Cc2ccccc2)C(C)C)cc1	–	-26.7%	–
COC(=O)Nc1ccc(-c2nc(N3CCOCC3)c3cnn(C4CCN(C(=O)OC)CC4)c3n2)cc1	0.332 µM (active)	–	–
C[C@@H](N)c1ccc(C(=O)Nc2ccnc3[nH]ccc23)cc1	–	-24.2%	–
Cc1cc(OCCCS(C)(=O)=O)cc(C)c1-c1cccc(COc2ccc3c(c2)OC[C@H]3CC(=O)O)c1	–	-33.3%	–
O=C(CCCN1CCN(c2ccc(F)cc2)CC1)NC1c2ccccc2CSc2ccccc21 (centres undefined)	8.33 µM (active)	–	–
Cc1csc(-c2nnc(Nc3ccc(Oc4ncccc4-c4ccnc(N)n4)cc3)c3ccccc23)c1	–	-3.89% and -3.06%	–
CN[C@@H](C)[C@H]1[C@H](O)C[C@@]2(C)[C@@H]3CC[C@H]4C(C)(C)[C@@H](NC)CC[C@@]45C[C@@]35CC[C@]12C	–	-4.48% and 3.02%	–
Cc1ccc(C(=O)N(CCCN)[C@@H](c2nc3cc(Cl)ccc3c(=O)n2Cc2ccccc2)C(C)C)cc1	–	-35.4%	–
CCCCCCCCCCCCCC(=O)N[C@H](CO)[C@H](O)c1ccc([N+](=O)[O-])cc1	9.35 µM (active)	–	–
CCC(C)SSc1ncc[nH]1 (centres undefined)	–	-3.49%	–
Cc1ccc(NC(=O)c2ccc(CN3CCN(C)CC3)cc2)cc1Nc1nc(-c2cccnc2)cs1	–	-52.7%	–
CN(C(Cc1ccc(OS(=O)(=O)c2cccc3cnccc23)cc1)C(=O)N1CCN(c2ccccc2)CC1)S(=O)(=O)c1cccc2cnccc12 (centres undefined)	–	0.636%	–

Compound	Potency	max response	outcome
O=C(c1ccc(F)c(F)c1Nc1ccc(I)cc1F)N1CC(O)([C@H]2CCCCN2)C1	2.96 µM (active)	–	–
COc1ccc(Cn2ccc3ccc(C(=O)NO)cc32)cc1	–	-16.1% and -2.36%	–
Cc1cccc(Nc2nc(N[C@@H]3CCCC[C@H]3N)ncc2C(N)=O)c1	–	–	inactive
COc1cc2nccc(Oc3ccc(NC(=O)Nc4cc(C)on4)c(Cl)c3)c2cc1OC	14.8 µM (active)	–	–
Cc1cc(-c2ncc(CC(=O)Nc3ccc(-c4cnccn4)cn3)cc2C)ccn1	10.5 µM (active) and 6.51 µM (active)	–	–
CC[C@H](CC#N)OC(=O)N[C@@H](C)c1cccc(NC(=O)Nc2ccc(-c3cnco3)c(OC)c2)c1	1.66 µM (active) and 1.03 µM (active)	–	–
CCC(=O)N1CCN(c2ccc(-n3c(=O)ccc4cnc5ccc(-c6cnc7ccccc7c6)cc5c43)cc2C(F)(F)F)CC1	0.0841 µM (active)	–	–
COc1nccc(-c2c(-c3ccc(F)cc3)ncn2C2CCC(O)CC2)n1 (centres undefined)	–	2.19% and -0.385%	–
CC(O)=C(C#N)C(=O)Nc1ccc(C(F)(F)F)cc1	–	-8.07%	–
CCNC(=O)c1noc(-c2cc(C(C)C)c(O)cc2O)c1-c1ccc(CN2CCOCC2)cc1	0.0833 µM (active)	–	–
O=C(c1ccc(C=Cc2n[nH]c3ccccc23)cc1)N1CCNCC1	–	-12.3%	–
Cn1cc(-c2ccc3nnc(Sc4ccc5ncccc5c4)n3n2)cn1	–	-0.0054%	–
CN(C)CCN(C)C(=O)c1ccc(NC(=O)Nc2ccc(-c3nc(N4CCOCC4)c4ccn(CC(F)(F)F)c4n3)cc2)cc1	0.0662 µM (active)	–	–
CC(C)n1c(C=C[C@H](O)C[C@H](O)CC(=O)O)c(-c2ccc(F)cc2)c2ccccc21	2.64 µM (active)	–	–
Fc1ccc(CNc2ncnc3ccc(F)cc23)cc1	4.69 µM (active) and 4.61 µM (active)	–	–
C=CC(=O)Nc1cccc(Sc2nc(Nc3ccc(N4CCN(C)CC4)cc3)ncc2Cl)c1	33.2 µM (active)	–	–
Cc1nc2c([nH]1)CCN(C(=O)c1ccc(NC(=O)c3ccccc3-c3ccccc3)cc1)c1ccccc1-2	–	1.7% and 3.01%	–
